# Measurements published in PubChem BioAssay (NCI).
# This is part of a sample that, as a whole, favours compounds with a hit. Of some 79,000 tested, about 15% had one in any assay. Active and inactive are the calls of the source. Rule as the data show it: active = growth inhibition above about 70%; inactive = the rest.
# Assay: NCI Yeast Anticancer Drug Screen. Data for the bub3 strain (AID 167)
# Settings: S. cerevisiae bub3 mutant strain, hits give high values; at 50.0 µM unless noted
# Procedure, shortened: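 Growth of a checkpoint-deficient yeast mutant is measured after compound exposure. Values represent inhibition relative to vehicle.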
row,Structure (SMILES),growth inhibition
1,CC(N)C(=O)NO (stereo not drawn),4.85% (inactive)
2,O=P(O)(O)OCC1OC(n2cnc3c(=S)nc[nH]c32)C(O)C1O (stereo not drawn),-7.7% (inactive)
3,C=C=C(C)[Si](C)(C)C,-51.5% (inactive)
4,Nc1ccc(C(=O)N/N=C/c2ccccc2O)cc1,0% (inactive)
5,O=C1NC(=S)S/C1=C/C=C/c1ccccc1,-5.2% (inactive)
6,C=C(c1c(C)cccc1OC(C)=O)c1c(C)cccc1OC(C)=O,17.3% (inactive)
7,COc1ccc(/C=C2\N=C3N(Cc4ccccc4)C=C(N)N3C2=O)cc1,17.8% (inactive)
8,COc1ccc2oc3cc(Cl)ccc3c(=O)c2c1,30.4% (inactive)
9,O=C(CCC1OCCO1)Nc1cc([N+](=O)[O-])ccc1OCc1ccccc1,-1.35% (inactive)
10,CC(=O)O[C@@H]1C(=O)C=C(C)[C@@H]2[C@@H](OC(=O)C=C(C)C)[C@H]3OC(=O)C[C@H]4[C@@H](C)[C@@H](O)[C@]5(O)OC[C@]34[C@H]5[C@@]12C,79.5% (active)
11,COc1ccccc1N=Nc1c(O)n(-c2ccccc2OC)c(=S)n(-c2ccccc2)c1=O,-2.5% (inactive)
12,CCOC(=N)n1c(=O)n(C2=NCCN2)c2ccccc21,22.2% (inactive)
13,C=CCCCC1CCCNC1=S (stereo not drawn),28.9% (inactive)
14,N#C/C(=C\c1ccccc1)c1ccc(F)cc1,32.5% (inactive)
15,CC(c1cccc(O)c1)N(C)C (stereo not drawn),1.25% (inactive)
16,[N-]=[N+]=Nc1cccc(-c2n[nH]c(Cl)cc2=O)c1,-10.9% (inactive)
17,C=CCOC(=O)c1ccc(C(C)C)cc1,8% (inactive)
18,O=C1C=C(c2ccccc2)C(c2ccccc2)/C1=N/O (stereo not drawn),11.9% (inactive)
19,CCO/C([O-])=N\[n+]1c(C)nc2cc3c(cc2c1C)OCO3,9% (inactive)
20,CCN(CC)CCCC(C)Nc1ncnc2ccccc12 (stereo not drawn),-7.3% (inactive)

row,Structure (SMILES),growth inhibition
1,COc1ccc(CC2c3cc(OC)c(OC)cc3CC[N+]2(C)C)cc1OC (stereo not drawn),-1.65% (inactive)
2,CCN(CC)CCn1c2cc3c(cc2c(=O)c2cccnc21)OCO3,-34% (inactive)
3,CCOC(=O)C1=C(C(=O)c2ccc(OC)cc2)C(c2ccc([N+](=O)[O-])cc2)C(C(=O)c2ccc(OC)cc2)=C(C(=O)OCC)N1,4.95% (inactive)
4,CCN(CC)CCC(=O)c1ccc(Cl)cc1,1.05% (inactive)
5,Cc1n[nH]c(=O)n1/N=C/c1ccncc1,-4.35% (inactive)
6,O=C1CSC(c2c[nH]c3ccccc23)N1c1ccc(Cl)cc1 (stereo not drawn),-28.9% (inactive)
7,O=C1OC(=O)c2c1nc1ccccc1c2-c1ccccc1,-6.15% (inactive)
8,CC(=O)OC1CC(n2cc(F)c(=O)[nH]c2=O)OC1CO (stereo not drawn),-0.45% (inactive)
9,CC(=O)Nc1snc(C)c1[N+](=O)[O-],-2.9% (inactive)
10,Cc1onc(-c2ccccc2)c1C(C)(O)c1ccccc1 (stereo not drawn),18.2% (inactive)
11,Clc1ccc(-c2cn3c(nc4ccccc43)c(-c3ccccc3)n2)cc1,-22.5% (inactive)
12,CCOC(=O)C1Oc2ccc([N+](=O)[O-])cc2C1(C)O (stereo not drawn),1.85% (inactive)
13,O=c1[nH]c2cc(Cl)ccc2nc1/C(=N\O)C(O)c1ccc([N+](=O)[O-])cc1 (stereo not drawn),-17.2% (inactive)
14,CC(C)OC(=O)C(O)c1ccccc1 (stereo not drawn),-9.45% (inactive)
15,CSc1ccc2nncc(SC)c2c1,18% (inactive)
16,CCN(CC)C/C(C)=C(/c1ccccc1)c1ccccc1S(N)(=O)=O,1.15% (inactive)
17,COC(=O)C(=O)c1c(C(=O)OC)nc2nnc(N)n2c1-c1cccc([N+](=O)[O-])c1,12.4% (inactive)
18,CC(=O)c1ccc(N=CC2CCCCC2=O)cc1 (stereo not drawn),-2.9% (inactive)
19,Cc1c(Cl)cccc1NC(=O)COc1ccc(Cl)cc1,6.5% (inactive)

# Assay: NCI Yeast Anticancer Drug Screen. Data for the mlh1 rad18 strain (AID 175)
# Settings: S. cerevisiae mlh1 rad18 strain growth inhibition, hits give high values; at 50.0 µM unless noted
# Procedure, shortened: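 A repair-deficient yeast strain is exposed to test compound, and growth is scored relative to vehicle-treated controls.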
row,Structure (SMILES),growth inhibition
1,CC(N)C(=O)NO (stereo not drawn),-36% (inactive)
2,O=P(O)(O)OCC1OC(n2cnc3c(=S)nc[nH]c32)C(O)C1O (stereo not drawn),-3.55% (inactive)
3,C=C=C(C)[Si](C)(C)C,-45.9% (inactive)
4,Nc1ccc(C(=O)N/N=C/c2ccccc2O)cc1,19.2% (inactive)
5,O=C1NC(=S)S/C1=C/C=C/c1ccccc1,25.9% (inactive)
6,C=C(c1c(C)cccc1OC(C)=O)c1c(C)cccc1OC(C)=O,-6.55% (inactive)
7,COc1ccc(/C=C2\N=C3N(Cc4ccccc4)C=C(N)N3C2=O)cc1,9.75% (inactive)
8,COc1ccc2oc3cc(Cl)ccc3c(=O)c2c1,14.2% (inactive)
9,O=C(CCC1OCCO1)Nc1cc([N+](=O)[O-])ccc1OCc1ccccc1,7.6% (inactive)
10,CC(=O)O[C@@H]1C(=O)C=C(C)[C@@H]2[C@@H](OC(=O)C=C(C)C)[C@H]3OC(=O)C[C@H]4[C@@H](C)[C@@H](O)[C@]5(O)OC[C@]34[C@H]5[C@@]12C,91.8% (active)
11,COc1ccccc1N=Nc1c(O)n(-c2ccccc2OC)c(=S)n(-c2ccccc2)c1=O,16.9% (inactive)
12,CCOC(=N)n1c(=O)n(C2=NCCN2)c2ccccc21,-43.8% (inactive)
13,C=CCCCC1CCCNC1=S (stereo not drawn),20.9% (inactive)
14,N#C/C(=C\c1ccccc1)c1ccc(F)cc1,25.8% (inactive)
15,CC(c1cccc(O)c1)N(C)C (stereo not drawn),-3.85% (inactive)
16,[N-]=[N+]=Nc1cccc(-c2n[nH]c(Cl)cc2=O)c1,-34% (inactive)
17,C=CCOC(=O)c1ccc(C(C)C)cc1,35.6% (inactive)
18,O=C1C=C(c2ccccc2)C(c2ccccc2)/C1=N/O (stereo not drawn),-9.85% (inactive)
19,CCO/C([O-])=N\[n+]1c(C)nc2cc3c(cc2c1C)OCO3,8.9% (inactive)
20,CCN(CC)CCCC(C)Nc1ncnc2ccccc12 (stereo not drawn),-2.25% (inactive)

row,Structure (SMILES),growth inhibition
1,COc1ccc(CC2c3cc(OC)c(OC)cc3CC[N+]2(C)C)cc1OC (stereo not drawn),-46.4% (inactive)
2,CCN(CC)CCn1c2cc3c(cc2c(=O)c2cccnc21)OCO3,24.1% (inactive)
3,CCOC(=O)C1=C(C(=O)c2ccc(OC)cc2)C(c2ccc([N+](=O)[O-])cc2)C(C(=O)c2ccc(OC)cc2)=C(C(=O)OCC)N1,-3.25% (inactive)
4,CCN(CC)CCC(=O)c1ccc(Cl)cc1,17.4% (inactive)
5,Cc1n[nH]c(=O)n1/N=C/c1ccncc1,7% (inactive)
6,O=C1CSC(c2c[nH]c3ccccc23)N1c1ccc(Cl)cc1 (stereo not drawn),-30.4% (inactive)
7,O=C1OC(=O)c2c1nc1ccccc1c2-c1ccccc1,23.6% (inactive)
8,CC(=O)OC1CC(n2cc(F)c(=O)[nH]c2=O)OC1CO (stereo not drawn),2.5% (inactive)
9,CC(=O)Nc1snc(C)c1[N+](=O)[O-],0.55% (inactive)
10,Cc1onc(-c2ccccc2)c1C(C)(O)c1ccccc1 (stereo not drawn),5.7% (inactive)
11,Clc1ccc(-c2cn3c(nc4ccccc43)c(-c3ccccc3)n2)cc1,-16% (inactive)
12,CCOC(=O)C1Oc2ccc([N+](=O)[O-])cc2C1(C)O (stereo not drawn),-4.45% (inactive)
13,O=c1[nH]c2cc(Cl)ccc2nc1/C(=N\O)C(O)c1ccc([N+](=O)[O-])cc1 (stereo not drawn),-5% (inactive)
14,CC(C)OC(=O)C(O)c1ccccc1 (stereo not drawn),8.2% (inactive)
15,CSc1ccc2nncc(SC)c2c1,40.9% (inactive)
16,CCN(CC)C/C(C)=C(/c1ccccc1)c1ccccc1S(N)(=O)=O,9.65% (inactive)
17,COC(=O)C(=O)c1c(C(=O)OC)nc2nnc(N)n2c1-c1cccc([N+](=O)[O-])c1,18% (inactive)
18,CC(=O)c1ccc(N=CC2CCCCC2=O)cc1 (stereo not drawn),-13.9% (inactive)
19,Cc1c(Cl)cccc1NC(=O)COc1ccc(Cl)cc1,4.05% (inactive)
